Source: PubChem BioAssay (Broad Institute)
Wnt act = Wnt/beta-catenin pathway activators, primary screen, cell-based, plate reader, single point. AID 743398, 2014. actives 1.2% (n = 300,000). activation, % at 9.35 µM. Wnt/beta-catenin reporter cell assay, activator; in the data active means activation above about 30%, passing the limit was not always enough; inconclusive means no clear call, values can overlap the other calls;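 further: 0% = neutral control wells and 100% = positive control wells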
EWS-Fli inh = EWS/Fli-driven NR0B1 reporter inhibitors, primary screen, A673 cells, NR0B1 luciferase, luminescence, MLPCN library; viability-normalised; actives 0.67% (n = 350,000); inhibition, % at 12.6 µM;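 active means mean inhibition of at least 50% after viability correction, with every replicate also passing that limit; inconclusive means mean reaches 50% but only one of two replicates passes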;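 further: firefly luciferase signal divided by Alamar Blue viability fluorescence both relative to DMSO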
TRPM1 prom inh = inhibitors of MITF-dependent TRPM1 promoter reporter, primary screen, cell-based, SK-MEL-5, single point, luciferase | SK-MEL-5 TRPM1 promoter luciferase, 24 h | inhibition, % at 12.5 µM | actives 0.83% (n = 330,000);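 active means mean inhibition across replicates of 60% or more, whatever share of single replicates reaches that level; inconclusive means some that reach 60%, reason not given; inactive means mean inhibition across replicates below 60%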
esBAF inh = Bmi1 luciferase reporter increase in mESCs, primary screen, esBAF inhibitor project, mouse ES cells, Bmi1 luciferase knock-in, single point | 24 h; 100% = twice the neutral-well signal | reporter increase, % at 12.5 µM | actives 2% (n = 350,000) | AID 602393, 2012; in the data active means activation above about 40%; inconclusive means no clear call, values can overlap the other calls;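 further: 0% = median of the plate's neutral control wells and 100% = double that signal; a rise in the Bmi1 reporter signal indicates esBAF inhibition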
MITF act = activators of MITF-driven TRPM1 promoter reporter, primary screen, cell-based, SK-MEL-5, luciferase, single point | actives 0.75% (n = 300,000) | activation, % at 12.5 µM | AID 588334, 2011 | SK-MEL-5 TRPM1-promoter luciferase, 24 h; % of positive control, neutral wells = 0;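 active means mean activation of at least 80% with every replicate also reaching 80%; inconclusive means mean reaches 80% but some replicate falls short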;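 further: 0% = neutral control wells and 100% = parthenolide positive control wells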
PAX8 inh HTS = inhibitors of PAX8-driven TPO luciferase reporter, primary screen, RMG-I cells, single concentration | SteadyGlo, 24 h | inhibition, % at 12.6 µM | actives 1.2% (n = 360,000) | AID 652154, 2013;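 active means mean replicate inhibition at least 60% with every replicate also reaching 60%; inconclusive means only one of the two criteria is met; inactive means mean below 60% and not all replicates reaching 60%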;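 further: luciferase light reporting Pax8 driven TPO promoter activity; plate controls were median of neutral control wells for no effect and mitoxantrone controls for full effect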
* = called active by the depositor; ? = inconclusive; · = not tested or not shown; ! = repeats disagree. This is a sample that favours compounds with a hit; in the whole collection about 4% have one here.

SMILES | Wnt act | EWS-Fli inh | TRPM1 prom inh | esBAF inh | MITF act | PAX8 inh HTS
O=C(COC(=O)c1ccccc1F)Nc1ccc2c(c1)OCCO2 | 41* | -13 | -10 | 1 | 10 | -13
Cc1cc(C)n2nc(SCN3C(=O)c4ccccc4C3=O)nc2n1 | -4 | -10 | -85 | 0 | 84* | ·
CCCCN1C(=O)/C(=C/C=C2/CC(C)(C)CN2C)SC1=S | 14 | · | -71 | 93* | 64 | -73
Cc1ccc(C(=O)NCCc2ccc(F)cc2)s1 | 42* | -63 | -85 | 17 | 89* | -86
Cc1ccc2nc(-c3ccc(NC(=O)COCC(=O)O)cc3)sc2c1 | 38* | -52 | -40 | · | · | -128
COc1cccc(/C=N/NC(=O)c2cc3cc([N+](=O)[O-])ccc3s2)c1O | -2 | 21 | 77* | · | -76 | 33
C[C@@H]1CN([C@@H](C)CO)C(=O)Cc2cc(NC(=O)CCCCCC(=O)Nc3ccccc3N)ccc2O[C@H]1CN(C)S(=O)(=O)c1cccs1 | · | 9 | · | -3 | · | -21
O=C(/C=C/c1ccco1)c1cccnc1 | 0 | 5 | 8 | · | -6 | 2
Cc1sc(NC(=O)CCCC(=O)O)c(C(N)=O)c1-c1ccccc1 | 2 | 54* | 41 | · | -46 | -10
CCc1nc(C)cn1S(=O)(=O)c1ccc([N+](=O)[O-])cc1 | -2 | -1 | -2 | -5 | 2 | -6
C[C@H](CO)N1C[C@H](C)[C@H](CN(C)Cc2ccc(Oc3ccccc3)cc2)Oc2ccc(NC(=O)Cc3ccccc3)cc2CC1=O | · | 9 | · | -4 | · | 47
C[C@H]1CN([C@@H](C)CO)C(=O)c2cccc(NC(=O)Nc3ccc(F)cc3)c2O[C@H]1CN(C)C(=O)Nc1ccc(C(F)(F)F)cc1 | · | 7 | · | 3 | · | 80*
C=CS(=O)(=O)c1c2cc(OC)ccc2nc2ccc(OC)cc12 | 458* | -31 | 40 | · | · | 46
CC1(C)CC(=O)C2=C(C1)Nc1ccccc1NC2c1ccc2c(c1)OCO2 (stereo not drawn) | 44* | · | 11 | 18 | · | -18
CN(C)CCn1c2ccccc2c2nc3ccc([N+](=O)[O-])cc3cc21 | 26 | -20 | · | · | · | 76*
CCS(=O)(=O)Nc1ccc2c(c1)C(=O)N(C)[C@H]1CC[C@@H](CC(=O)N3CCN(C)CC3)O[C@H]1CO2 | · | -14 | · | -1 | · | -13
C[C@@H]1CN([C@H](C)CO)C(=O)c2cc(NS(=O)(=O)c3ccccc3)ccc2O[C@@H](C)CCCCO[C@H]1CN(C)Cc1ccc(C(F)(F)F)cc1 | · | -7 | · | 1 | · | 102*
Cc1ccc(NC(=O)c2cccc3cccnc23)cc1 | 25 | -73 | -11 | 64* | 9 | -125
COc1ccc(-c2nn(-c3ccccc3)cc2/C=C(\CC(=O)O)c2nc3ccccc3s2)cc1OC | 11 | -6 | -13 | 40* | 13 | -3
Cn1c(SCc2ccc(C#N)cc2Cl)nc2ccccc21 | · | · | -82 | 87* | ? | ·
c1ccc(COc2cccc(-c3cc4nc(NCCN5CCOCC5)ccn4n3)c2)cc1 | 0 | 3 | · | 2 | · | 14
CC(C)(C)OC(=O)NCCCCCNC(=O)c1[nH]cnc1C(=O)N[C@@H](Cc1ccccc1)C(=O)OC(C)(C)C | · | · | -6 | · | 0 | ·
O=C(NC(Nc1nc2ccc([N+](=O)[O-])cc2s1)(C(F)(F)F)C(F)(F)F)c1cccnc1 | -3 | 4 | 78* | · | -76 | 93*
COCCCn1c(SCC(=O)Nc2ccc(C)cc2)nc2ccccc2c1=O | -26 | -9 | -6 | · | 6 | 12
CCc1nc2oc3ccccc3c(=O)c2c(=O)n1-c1ccc(C)cc1 | 44* | -65 | · | · | · | -41
SMILES | Wnt act | EWS-Fli inh | TRPM1 prom inh | esBAF inh | MITF act | PAX8 inh HTS
CN(C)S(=O)(=O)c1ccc(-c2csc(N/N=C/c3ccco3)n2)cc1 | -2 | 9 | 72* | · | -72 | 49
CCC(=O)N1CC2(C1)CN(CC1CCOCC1)[C@H](CO)c1c2c2ccc(OC)cc2n1C | · | 2 | · | · | · | ·
COC(=O)c1c(NC(=O)c2ccc(C(=O)c3ccccc3)cc2)sc2c1CC(C)(C)NC2(C)C | -2 | 11 | · | -6 | · | 7
COc1ccccc1C1=NOC(COC(=O)c2ccc(Br)cc2)C1 (stereo not drawn) | -12 | -19 | 4 | -7 | 0 | -5
CC(Oc1ccccc1)C(=O)Nc1nc(-c2ccccn2)cs1 (stereo not drawn) | -10 | 23 | 62* | -13 | -63 | 57
Cc1[nH]c(=O)c(C(=O)/C=C/c2ccccc2F)c2c1CCCC2 | -5 | 36 | 84* | 43* | -84 | ·
O=C(Nc1cccc(Cl)c1)NC1CC2CCC1C2 (stereo not drawn) | 9 | -76 | -17 | 50* | 19 | -14
Cn1cnnc1Sc1cc(N2CCN(S(=O)(=O)c3ccccc3)CC2)ccc1[N+](=O)[O-] | -13 | 3 | 1 | -5 | -6 | 12
CCCCn1c(N)c(N(CCC(C)C)C(=O)COC(=O)c2sccc2C)c(=O)[nH]c1=O | -3 | 3 | 12 | 8 | -13 | 6
Cc1ccc(C)c(C(=O)Cn2ncc(Cl)c(Cl)c2=O)c1 | · | · | 75* | · | -74 | ·
C[C@H](CO)N1C[C@H](C)[C@H](CN(C)C(=O)Nc2ccc(C(F)(F)F)cc2)Oc2ccc(NC(=O)NC3CCCCC3)cc2C1=O | · | 17 | · | 0 | · | 37
COc1ccc(C(O)c2ncc(-c3ccc4ccccc4c3)[nH]2)cc1 (stereo not drawn) | · | -50 | · | 14 | · | -52
CSCC[C@H](NC(=O)[C@@H]1Cc2ccccc2CN1)C(=O)NC[C@H]1CC[C@H](C(=O)O)CC1 | 0 | 7 | -89 | -1 | 92* | 0
Oc1ccccc1C=NN=Cc1c(O)ccc2ccccc12 | 48* | -12 | -29 | · | 29 | -16
COc1cccc(-c2ccc3c(c2)O[C@@H](CN(C)C(=O)C2CCOCC2)[C@@H](C)CN([C@H](C)CO)S3(=O)=O)c1 | · | 0 | · | 3 | · | -9
Cc1ccn2c(C(=O)c3ccc(Cl)cc3)cnc2c1 | 43* | · | -84 | · | ? | -117
CN(CCC#N)C(=O)COC(=O)c1ccccc1C(=O)c1ccc(Cl)c([N+](=O)[O-])c1 | -10 | 46 | 66* | · | -66 | 11
COc1cccc(S(=O)(=O)Nc2ccc3c(c2)[C@H]2C[C@@H](CC(=O)NCc4ccc(Cl)cc4)O[C@H](CO)[C@H]2O3)c1 | · | 32 | · | 2 | · | 63*
CS(=O)(=O)c1ccc2nc(NC(=O)CCNC(=O)c3ccccc3Cl)sc2c1 | 5 | 2 | -10 | -1 | 6 | 4
Cc1ccc(NC(=S)NNC(=S)Nc2cccc(C(F)(F)F)c2)cc1 | 40* | -12 | -21 | · | · | 5
O=C(c1cccc(F)c1)N1C[C@H]2[C@@H](c3ccccc31)[C@H](CO)N2C(=O)c1ccccn1 | · | 0 | · | -2 | · | 5
N#Cc1cccc(-c2ccc3c(c2)[C@@H]2[C@@H](CCN2S(=O)(=O)c2ccc(F)cc2)[C@H](CO)N3)c1 | · | 2 | · | 4 | · | 27
